Results: the supplement of paper PMC10849652
About 8,800 targets were measured; listed, in parts, are those with a hit and a random draw of the rest. About 0.5% of all pairs of compound and target were hits.

Tests used:
Test in all cases: log2 fold change, soluble protein after heating vs DMSO (PISA); higher = thermal stabilisation; K562 lysate, 10 uM; active = over 0.2 and 3.5 SD of the protein, either way, in both replicates (recomputed)
vemurafenib = compound: CCCS(=O)(=O)Nc1ccc(F)c(C(=O)c2c[nH]c3ncc(-c4ccc(Cl)cc4)cc23)c1F [vemurafenib]
How it was run: (§1)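 Quantification was by TMTpro 16plex LC-MS/MS with equalised channel sums, applied to the supernatant after 21,000xg for 90 min. Samples were crude K562 extract at 1 mg/mL protein in PBS pH 7.4 with 1 mM MgCl2, treated with 10 μM compound for 30 min, heated for 3 min across 48°C-58°C, pooled and brought to 0.5% NP-40 at 4°C. Values are log-two fold changes in thermal stability relative to solvent controls, from duplicates.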

[1] = compound: CCCS(=O)(=O)Nc1ccc(F)c(C(=O)c2c[nH]c3ncc(Cl)cc23)c1F
How it was run: as §1

barasertib = compound: CCN(CCCOc1ccc2c(Nc3cc(CC(=O)Nc4cccc(F)c4)[nH]n3)ncnc2c1)CCOP(=O)(O)O [barasertib]
How it was run: as §1

[2] = compound: CC[C@@H]1C(=O)N(C)c2cnc(Nc3ccc(C(=O)NC4CCN(C)CC4)cc3OC)nc2N1C1CCCC1
How it was run: as §1

volasertib = compound: CC[C@@H]1C(=O)N(C)c2cnc(Nc3ccc(C(=O)N[C@H]4CC[C@H](N5CCN(CC6CC6)CC5)CC4)cc3OC)nc2N1C(C)C [volasertib]
How it was run: as §1

[3] = compound: CCn1c(C(=O)N(C2CC2)C2CC2)cc2c3c(ncn3C)c(Nc3cc(C)n(C)n3)nc21
How it was run: as §1

[4] = compound: CCn1cc(-c2ccnc3[nH]c(-c4cccc(CN(C)C)c4)cc23)c(-c2ccc(NC(=O)N(C)C)cc2)n1
How it was run: as §1

[5] = compound: CN1CCC(CNc2ccc3ncc(-c4cccc(OC(F)(F)F)c4)n3n2)CC1
How it was run: as §1

saracatinib = compound: CN1CCN(CCOc2cc(OC3CCOCC3)c3c(Nc4c(Cl)ccc5c4OCO5)ncnc3c2)CC1 [saracatinib]
How it was run: as §1

sotrastaurin = compound: CN1CCN(c2nc(C3=C(c4c[nH]c5ccccc45)C(=O)NC3=O)c3ccccc3n2)CC1 [sotrastaurin]
How it was run: as §1

Measured: log2 fold change

PIGO (UniProt Q8TEQ8)
active: sotrastaurin -0.499
inactive: vemurafenib -0.112 | [1] 0.109 | barasertib 0.064 | [2] 0.013 | volasertib -0.069 | [3] -0.081 | [4] -0.029 | [5] -0.043 | saracatinib -0.013

PDIA4 (UniProt P13667)
inactive: vemurafenib -0.007 | [1] -0.02 | barasertib -0.028 | [2] 0.017 | volasertib 0.012 | [3] -0.008 | [4] 0.036 | [5] -0.045 | saracatinib 0.012 | sotrastaurin 0

PLEKHA5 isoform 6 (UniProt Q9HAU0)
Sequence of UniProt Q9HAU0 (Q9HAU0 whole entry, looked up): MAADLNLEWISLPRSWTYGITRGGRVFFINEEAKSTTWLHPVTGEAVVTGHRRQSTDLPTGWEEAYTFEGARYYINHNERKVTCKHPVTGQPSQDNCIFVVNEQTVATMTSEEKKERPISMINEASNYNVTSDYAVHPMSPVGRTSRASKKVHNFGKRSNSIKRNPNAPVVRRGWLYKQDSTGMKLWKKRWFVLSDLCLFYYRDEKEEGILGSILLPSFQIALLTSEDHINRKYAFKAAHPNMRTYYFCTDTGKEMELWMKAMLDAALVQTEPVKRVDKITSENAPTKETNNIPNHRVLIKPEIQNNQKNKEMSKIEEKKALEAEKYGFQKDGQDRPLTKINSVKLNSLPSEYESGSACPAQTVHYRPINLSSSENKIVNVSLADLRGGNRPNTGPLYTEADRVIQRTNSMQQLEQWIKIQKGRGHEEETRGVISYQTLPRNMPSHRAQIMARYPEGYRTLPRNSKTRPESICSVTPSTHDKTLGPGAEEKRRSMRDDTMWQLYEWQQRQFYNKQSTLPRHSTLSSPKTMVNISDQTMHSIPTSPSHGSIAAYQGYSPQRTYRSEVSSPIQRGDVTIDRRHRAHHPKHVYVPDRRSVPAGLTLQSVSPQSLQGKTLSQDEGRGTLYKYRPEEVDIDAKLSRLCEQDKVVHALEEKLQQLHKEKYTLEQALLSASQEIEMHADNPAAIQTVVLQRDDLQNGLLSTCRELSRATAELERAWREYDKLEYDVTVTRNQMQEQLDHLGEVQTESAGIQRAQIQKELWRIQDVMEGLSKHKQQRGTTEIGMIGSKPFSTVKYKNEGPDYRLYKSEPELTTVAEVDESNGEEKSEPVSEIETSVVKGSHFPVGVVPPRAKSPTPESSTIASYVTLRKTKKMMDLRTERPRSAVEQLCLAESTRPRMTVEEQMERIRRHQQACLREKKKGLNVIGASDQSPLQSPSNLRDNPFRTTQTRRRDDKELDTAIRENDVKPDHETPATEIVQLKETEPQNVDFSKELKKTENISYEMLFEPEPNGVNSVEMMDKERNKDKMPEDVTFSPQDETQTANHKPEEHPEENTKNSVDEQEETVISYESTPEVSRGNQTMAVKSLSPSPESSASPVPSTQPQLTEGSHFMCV
inactive: vemurafenib 0.003 | [1] -0.003 | barasertib 0.043 | [2] -0.005 | volasertib 0.003 | [3] 0.026 | [4] -0.117 | [5] -0.088 | saracatinib 0.027 | sotrastaurin 0.02

PEF1 (UniProt Q9UBV8)
Sequence of UniProt Q9UBV8 (Q9UBV8 whole entry, looked up): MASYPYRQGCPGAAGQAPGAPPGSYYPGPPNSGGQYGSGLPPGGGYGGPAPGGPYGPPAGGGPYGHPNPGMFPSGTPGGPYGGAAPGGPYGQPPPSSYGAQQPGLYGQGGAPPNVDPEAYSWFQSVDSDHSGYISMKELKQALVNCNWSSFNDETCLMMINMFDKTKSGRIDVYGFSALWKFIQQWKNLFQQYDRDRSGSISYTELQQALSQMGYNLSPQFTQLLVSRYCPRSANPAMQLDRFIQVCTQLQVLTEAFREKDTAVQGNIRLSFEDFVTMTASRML
inactive: vemurafenib -0.025 | [1] 0.015 | barasertib 0.189 | [2] 0.033 | volasertib 0.009 | [3] -0.001 | [4] -0.116 | [5] -0.043 | saracatinib -0.025 | sotrastaurin -0.016

POLR2B (UniProt P30876)
inactive: vemurafenib 0.021 | [1] -0.004 | barasertib 0.039 | [2] -0.049 | volasertib -0.074 | [3] 0.01 | [4] -0.029 | [5] 0.017 | saracatinib 0.016 | sotrastaurin 0.024

PRKCSH (UniProt K7ELL7)
inactive: vemurafenib 0.089 | [1] 0.02 | barasertib -0.037 | [2] 0.186 | volasertib -0.04 | [3] 0.013 | [4] 0.217 | [5] -0.008 | saracatinib -0.011 | sotrastaurin -0.015

PRC1 (UniProt O43663)
Sequence of UniProt O43663 (O43663 whole entry, looked up): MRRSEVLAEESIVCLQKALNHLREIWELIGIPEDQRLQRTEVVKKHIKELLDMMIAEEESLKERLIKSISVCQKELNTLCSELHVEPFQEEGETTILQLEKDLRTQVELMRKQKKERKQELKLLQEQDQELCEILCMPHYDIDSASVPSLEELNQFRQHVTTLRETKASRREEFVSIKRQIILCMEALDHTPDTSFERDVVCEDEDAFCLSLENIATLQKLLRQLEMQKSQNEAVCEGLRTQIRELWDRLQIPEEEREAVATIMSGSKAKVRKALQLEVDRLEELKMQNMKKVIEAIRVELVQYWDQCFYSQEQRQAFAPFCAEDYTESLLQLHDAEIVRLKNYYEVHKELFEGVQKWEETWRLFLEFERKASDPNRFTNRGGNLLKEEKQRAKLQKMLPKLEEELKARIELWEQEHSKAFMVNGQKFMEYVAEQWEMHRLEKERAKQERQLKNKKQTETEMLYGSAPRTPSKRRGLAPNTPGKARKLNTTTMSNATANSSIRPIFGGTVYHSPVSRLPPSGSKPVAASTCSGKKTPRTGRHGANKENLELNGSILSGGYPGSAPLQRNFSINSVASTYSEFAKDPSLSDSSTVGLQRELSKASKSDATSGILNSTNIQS
inactive: vemurafenib 0.048 | [1] 0.03 | barasertib 0.063 | [2] -0.057 | volasertib -0.028 | [3] 0 | [4] -0.004 | [5] -0.094 | saracatinib 0.025 | sotrastaurin 0.005

PREP (UniProt P48147)
inactive: vemurafenib 0.028 | [1] 0.011 | barasertib -0.003 | [2] -0.025 | volasertib -0.025 | [3] 0.023 | [4] 0.008 | [5] -0.013 | saracatinib 0.005 | sotrastaurin 0.001

PLEKHF1 (UniProt Q96S99)
inactive: vemurafenib 0.019 | [1] -0.008 | barasertib 0.004 | [2] -0.004 | volasertib 0.002 | [3] 0.059 | [4] -0.062 | [5] 0.018 | saracatinib 0.007 | sotrastaurin -0.028

PCBP2 isoform 8 (UniProt Q15366)
Sequence of UniProt Q15366 (Q15366 whole entry, looked up): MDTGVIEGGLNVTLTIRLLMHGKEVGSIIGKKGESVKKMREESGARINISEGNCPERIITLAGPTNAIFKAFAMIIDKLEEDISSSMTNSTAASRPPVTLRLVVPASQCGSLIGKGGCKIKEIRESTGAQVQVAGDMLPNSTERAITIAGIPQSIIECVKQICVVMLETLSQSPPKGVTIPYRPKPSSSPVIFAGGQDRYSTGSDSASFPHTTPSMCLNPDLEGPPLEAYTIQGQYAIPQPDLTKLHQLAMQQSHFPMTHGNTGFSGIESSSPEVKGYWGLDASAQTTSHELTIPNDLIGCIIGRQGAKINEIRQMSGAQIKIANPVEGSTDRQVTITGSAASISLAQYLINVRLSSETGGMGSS
inactive: vemurafenib 0.078 | [1] 0.051 | barasertib 0.016 | [2] 0.001 | volasertib -0.05 | [3] -0.152 | [4] 0.054 | [5] -0.003 | saracatinib -0.018 | sotrastaurin -0.045

PRKD2 isoform 3 (UniProt Q9BZL6)
inactive: vemurafenib 0.041 | [1] -0.048 | barasertib 0.034 | volasertib -0.131 | [3] 0.097 | [4] 0.038 | [5] -0.07 | saracatinib 0 | sotrastaurin 0.085
active: [2] -0.358

PTK2 (UniProt Q05397)
inactive: vemurafenib 0.017 | [1] -0.091 | barasertib -0.015 | [2] 0.352 | volasertib 0.145 | [3] 0.044 | [4] -0.001 | [5] 0.056 | saracatinib -0.023 | sotrastaurin 0.039

POLA1 (UniProt P09884)
inactive: vemurafenib 0.002 | [1] 0 | barasertib 0.042 | [2] 0.021 | volasertib -0.012 | [3] 0.03 | [4] -0.009 | [5] -0.016 | saracatinib -0.003 | sotrastaurin 0.004

PRRC2A (UniProt P48634)
inactive: vemurafenib -0.006 | [1] 0.008 | barasertib -0.013 | [2] 0.107 | volasertib 0.012 | [3] 0.013 | [4] 0.05 | [5] 0.008 | saracatinib 0.049 | sotrastaurin -0.014

PTPN2 (UniProt P17706)
inactive: vemurafenib 0.027 | [1] -0.017 | barasertib 0.051 | [2] -0.028 | volasertib 0 | [3] 0.005 | [4] -0.084 | [5] -0.031 | saracatinib -0.052 | sotrastaurin 0.011

PPP1R14C (UniProt Q8TAE6)
Sequence of UniProt Q8TAE6 (Q8TAE6 whole entry, looked up): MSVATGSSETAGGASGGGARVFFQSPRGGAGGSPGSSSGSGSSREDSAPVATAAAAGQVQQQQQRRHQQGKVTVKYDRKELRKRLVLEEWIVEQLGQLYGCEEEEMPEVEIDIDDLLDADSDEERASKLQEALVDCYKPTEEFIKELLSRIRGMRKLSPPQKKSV
inactive: vemurafenib -0.183 | [1] 0.008 | barasertib 0.002 | [2] -0.084 | volasertib 0.037 | [3] 0.072 | [4] -0.217 | [5] 0.017 | saracatinib -0.022

POLR2G (UniProt P62487)
inactive: vemurafenib -0.014 | [1] 0.02 | barasertib -0.003 | [2] 0.03 | volasertib 0.023 | [3] 0 | [4] 0.025 | [5] 0.05 | saracatinib 0.016 | sotrastaurin 0.011

PRPF6 (UniProt O94906)
inactive: vemurafenib -0.019 | [1] 0.004 | barasertib 0.039 | [2] -0.057 | volasertib -0.015 | [3] 0.019 | [4] 0.034 | [5] -0.049 | saracatinib 0.009 | sotrastaurin 0.025

PTPN6 isoform 4 (UniProt P29350)
Sequence of UniProt P29350 (P29350 whole entry, looked up): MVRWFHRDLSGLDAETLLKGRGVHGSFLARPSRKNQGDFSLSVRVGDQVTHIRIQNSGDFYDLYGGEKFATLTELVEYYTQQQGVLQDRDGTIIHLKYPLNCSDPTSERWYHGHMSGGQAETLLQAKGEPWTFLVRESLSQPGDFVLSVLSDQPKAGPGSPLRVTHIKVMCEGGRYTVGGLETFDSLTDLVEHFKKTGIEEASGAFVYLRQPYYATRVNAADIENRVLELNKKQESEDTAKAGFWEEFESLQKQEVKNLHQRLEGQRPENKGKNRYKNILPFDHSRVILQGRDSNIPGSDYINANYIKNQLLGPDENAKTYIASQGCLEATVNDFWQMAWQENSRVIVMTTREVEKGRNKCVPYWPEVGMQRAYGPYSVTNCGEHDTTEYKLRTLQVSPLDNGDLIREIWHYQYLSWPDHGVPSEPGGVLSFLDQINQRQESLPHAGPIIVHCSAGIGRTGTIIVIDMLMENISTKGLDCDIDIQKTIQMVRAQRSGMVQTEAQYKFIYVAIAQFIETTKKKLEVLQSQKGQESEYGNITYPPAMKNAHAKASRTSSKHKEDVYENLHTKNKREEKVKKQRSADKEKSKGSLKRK
active: [2] -0.487
inactive: vemurafenib 0.02 | [1] -0.089 | barasertib 0.081 | volasertib 0.014 | [3] 0.026 | [4] -0.038 | [5] -0.024 | saracatinib -0.046 | sotrastaurin 0.006

PTK2B (UniProt Q14289)
inactive: vemurafenib 0.001 | [1] -0.03 | barasertib -0.013 | [2] 0.118 | volasertib 0.022 | [3] -0.044 | [4] 0.001 | [5] 0.107 | saracatinib 0.019 | sotrastaurin 0.033

PPCDC (UniProt Q96CD2)
inactive: vemurafenib 0.1 | [1] 0.003 | barasertib 0.066 | [2] 0.047 | volasertib 0.006 | [3] 0.008 | [4] -0.342 | [5] 0.165 | saracatinib 0.018 | sotrastaurin 0.038

PIP4K2A (UniProt P48426)
Sequence of UniProt P48426 (P48426 whole entry, looked up): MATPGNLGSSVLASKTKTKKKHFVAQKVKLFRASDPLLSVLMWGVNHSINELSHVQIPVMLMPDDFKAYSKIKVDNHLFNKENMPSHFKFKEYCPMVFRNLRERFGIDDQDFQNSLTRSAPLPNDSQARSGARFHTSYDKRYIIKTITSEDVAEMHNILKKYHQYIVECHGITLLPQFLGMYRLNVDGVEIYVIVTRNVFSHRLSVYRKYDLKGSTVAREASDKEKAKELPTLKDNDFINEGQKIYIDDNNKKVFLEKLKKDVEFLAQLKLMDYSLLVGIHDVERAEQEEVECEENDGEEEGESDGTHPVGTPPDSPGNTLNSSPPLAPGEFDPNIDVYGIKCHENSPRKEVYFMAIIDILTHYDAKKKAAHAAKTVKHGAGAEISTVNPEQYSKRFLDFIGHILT
active: [2] 0.31
inactive: vemurafenib 0 | [1] -0.009 | barasertib -0.051 | volasertib 0.087 | [3] 0.073 | [4] -0.035 | [5] 0.155 | saracatinib 0.036 | sotrastaurin 0.02

PDCD10 (UniProt Q9BUL8)
inactive: vemurafenib -0.021 | [1] -0.002 | barasertib 0.006 | [2] -0.012 | volasertib 0.007 | [3] 0 | [5] 0.029 | saracatinib 0.016 | sotrastaurin 0.04
active: [4] -0.269

PIK3CB (UniProt P42338)
inactive: vemurafenib -0.079 | [1] 0.001 | barasertib 0.011 | [2] 0.314 | volasertib -0.025 | [3] -0.07 | [4] -0.02 | [5] 0.427 | saracatinib -0.03 | sotrastaurin 0.158

PELO (UniProt Q9BRX2)
Sequence of UniProt Q9BRX2 (Q9BRX2 whole entry, looked up): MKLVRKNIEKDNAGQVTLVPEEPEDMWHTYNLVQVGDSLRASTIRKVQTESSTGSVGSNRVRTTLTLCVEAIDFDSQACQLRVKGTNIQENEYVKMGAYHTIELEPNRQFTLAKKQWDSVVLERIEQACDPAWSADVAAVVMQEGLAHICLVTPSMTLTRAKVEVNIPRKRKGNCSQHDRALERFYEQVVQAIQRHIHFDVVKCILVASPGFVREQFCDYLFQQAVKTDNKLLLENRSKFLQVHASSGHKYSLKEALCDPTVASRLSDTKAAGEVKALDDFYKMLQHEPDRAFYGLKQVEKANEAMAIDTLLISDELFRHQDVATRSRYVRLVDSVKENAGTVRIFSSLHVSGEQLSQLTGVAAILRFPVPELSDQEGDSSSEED
inactive: vemurafenib 0 | [1] 0.021 | barasertib 0.037 | [2] -0.115 | volasertib -0.066 | [3] -0.014 | [5] -0.183 | saracatinib -0.001 | sotrastaurin -0.018
active: [4] 0.404

PPP2R5B (UniProt Q15173)
inactive: vemurafenib -0.036 | [1] 0 | barasertib -0.016 | [2] -0.057 | volasertib 0.031 | [3] 0 | [4] -0.01 | [5] -0.079 | saracatinib 0.001 | sotrastaurin -0.074

PUS3 (UniProt Q9BZE2)
Sequence of UniProt Q9BZE2 (Q9BZE2 whole entry, looked up): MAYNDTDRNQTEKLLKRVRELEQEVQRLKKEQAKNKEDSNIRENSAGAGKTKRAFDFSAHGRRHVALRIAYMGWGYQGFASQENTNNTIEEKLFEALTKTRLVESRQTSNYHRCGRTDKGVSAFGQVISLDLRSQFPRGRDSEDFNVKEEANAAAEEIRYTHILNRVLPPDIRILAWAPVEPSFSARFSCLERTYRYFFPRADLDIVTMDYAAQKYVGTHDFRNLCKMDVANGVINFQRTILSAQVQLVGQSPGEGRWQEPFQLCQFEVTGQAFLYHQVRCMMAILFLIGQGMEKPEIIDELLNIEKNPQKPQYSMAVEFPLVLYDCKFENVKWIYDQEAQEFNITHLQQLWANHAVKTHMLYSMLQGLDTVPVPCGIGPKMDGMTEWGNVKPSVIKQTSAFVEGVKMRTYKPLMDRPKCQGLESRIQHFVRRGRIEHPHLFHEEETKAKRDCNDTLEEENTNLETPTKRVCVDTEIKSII
inactive: vemurafenib 0.083 | [1] 0.036 | barasertib 0.074 | [2] -0.058 | volasertib -0.007 | [3] 0.071 | [4] 0.193 | [5] -0.195 | saracatinib 0.018 | sotrastaurin 0.052

PCYT1B (UniProt Q9Y5K3)
inactive: vemurafenib 0.013 | [1] 0.011 | barasertib 0.012 | [2] 0.046 | volasertib 0.017 | [3] 0.008 | [4] -0.094 | [5] 0.063 | saracatinib 0.012 | sotrastaurin -0.002

PGRMC1 (UniProt O00264)
inactive: vemurafenib -0.009 | [1] -0.043 | barasertib 0.019 | [2] 0.015 | volasertib 0.008 | [3] 0.021 | [4] -0.045 | [5] 0.071 | saracatinib -0.017 | sotrastaurin -0.003

PIP4K2C (UniProt Q8TBX8)
Sequence of UniProt Q8TBX8 (Q8TBX8 whole entry, looked up): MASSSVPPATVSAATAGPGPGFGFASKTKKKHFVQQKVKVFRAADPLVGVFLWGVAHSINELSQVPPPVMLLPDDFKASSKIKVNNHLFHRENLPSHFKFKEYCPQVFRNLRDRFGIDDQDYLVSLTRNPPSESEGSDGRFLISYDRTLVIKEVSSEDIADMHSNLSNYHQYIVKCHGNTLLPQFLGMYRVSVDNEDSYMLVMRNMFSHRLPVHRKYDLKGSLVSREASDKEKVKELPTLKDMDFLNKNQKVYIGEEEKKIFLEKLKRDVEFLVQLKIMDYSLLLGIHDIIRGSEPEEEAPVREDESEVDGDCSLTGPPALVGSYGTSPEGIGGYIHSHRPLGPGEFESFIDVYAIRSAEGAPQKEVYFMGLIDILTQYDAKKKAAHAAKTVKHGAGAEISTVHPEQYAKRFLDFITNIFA
inactive: vemurafenib 0.039 | [1] -0.028 | barasertib -0.045 | volasertib 0.206 | [3] 0.103 | [4] -0.114 | [5] 0.225 | saracatinib -0.01 | sotrastaurin -0.019
active: [2] 0.463
